Common to all, as to assay: PBM; 200 nM protein, PBS
What all share (conditions): dsDNA, one strand shown

Assay [1] addresses T1, SIX6 (Homo sapiens, UniProt O95475 114-200, L167I).
T1 sequence: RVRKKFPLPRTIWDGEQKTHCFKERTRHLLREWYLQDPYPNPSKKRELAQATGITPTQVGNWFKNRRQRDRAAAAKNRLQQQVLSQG

For assay [2], the target named is T2, SIX6 (Homo sapiens, UniProt O95475 114-200, L143V).
T2 sequence: T1 sequence with L30V, I54L

Assay [3] deals with T3, SIX6 (Homo sapiens, UniProt O95475 114-200, H141N).
T3 sequence: T1 sequence with H28N, I54L

For assay [4], the target named is T4, SIX6 (Homo sapiens, UniProt O95475 114-200, T165P).
T4 sequence: T1 sequence with T52P, I54L

The target in assay [5] is T5, SIX6 (Homo sapiens, UniProt O95475 114-200, L167M).
T5 sequence: T1 sequence with I54M

Assay [6] addresses T6, SIX6 (Homo sapiens, UniProt O95475 114-200, L143M).
T6 sequence: T1 sequence with L30M, I54L

Assay [7] has as its target T7, SIX6 (Homo sapiens, UniProt O95475 114-200, L143I).
T7 sequence: T1 sequence with L30I, I54L

In assay [8] the target is T8, SIX6 (Homo sapiens, UniProt O95475 114-200, T165G).
T8 sequence: T1 sequence with T52G, I54L

For assay [9], the target named is T9, SIX6 (Homo sapiens, UniProt O95475 114-200, T139Q).
T9 sequence: T1 sequence with T26Q, I54L

The target in assay [10] is T10, SIX6 (Homo sapiens, UniProt O95475 114-200, T165A).
T10 sequence: T1 sequence with T52A, I54L

The target in assay [11] is T11, SIX6 (Homo sapiens, UniProt O95475 114-200, L167V).
T11 sequence: T1 sequence with I54V

In assay [12] the target is T12, SIX6 (Homo sapiens, UniProt O95475 114-200).
T12 sequence: T1 sequence with I54L

Assay [13] deals with T13, SIX6 (Homo sapiens, UniProt O95475 114-200, T165I).
T13 sequence: T1 sequence with T52I, I54L

Substitutions are numbered along the chain they refer to.

Data on 6 sequences can be found in PMC11006913.

Regarding GTGATACA, the binding signal with SIX6 [1] was 11.4 upbm affinity estimate (log intensity, higher = more binding, comparable within an allelic series); with SIX6 [2] it was 10.4 upbm affinity estimate (log intensity, higher = more binding, comparable within an allelic series); in the assay with SIX6 [3] it was 11.4 upbm affinity estimate (log intensity, higher = more binding, comparable within an allelic series); with SIX6 [4] it was 9.76 upbm affinity estimate (log intensity, higher = more binding, comparable within an allelic series); in the assay with SIX6 [5], 10.8 upbm affinity estimate (log intensity, higher = more binding, comparable within an allelic series); with SIX6 [6], 11.2 upbm affinity estimate (log intensity, higher = more binding, comparable within an allelic series). Besides, the binding signal in the assay with SIX6 [7] was 10.4 upbm affinity estimate (log intensity, higher = more binding, comparable within an allelic series); in the assay with SIX6 [8], 11.3 upbm affinity estimate (log intensity, higher = more binding, comparable within an allelic series); with SIX6 [9], 11.3 upbm affinity estimate (log intensity, higher = more binding, comparable within an allelic series); with SIX6 [10], 11.3 upbm affinity estimate (log intensity, higher = more binding, comparable within an allelic series); with SIX6 [11] it was 11.1 upbm affinity estimate (log intensity, higher = more binding, comparable within an allelic series); with SIX6 [12], 11 upbm affinity estimate (log intensity, higher = more binding, comparable within an allelic series). Moreover, the binding signal with SIX6 [13] was 11.2 upbm affinity estimate (log intensity, higher = more binding, comparable within an allelic series).
For the sequence GCCAGTCC, the binding signal in the assay with SIX6 [1] was 9.04 upbm affinity estimate (log intensity, higher = more binding, comparable within an allelic series); with SIX6 [2] it was 8.92 upbm affinity estimate (log intensity, higher = more binding, comparable within an allelic series); in the assay with SIX6 [3], 8.9 upbm affinity estimate (log intensity, higher = more binding, comparable within an allelic series); with SIX6 [4], 9.04 upbm affinity estimate (log intensity, higher = more binding, comparable within an allelic series); with SIX6 [5] it was 8.92 upbm affinity estimate (log intensity, higher = more binding, comparable within an allelic series); with SIX6 [6], 8.89 upbm affinity estimate (log intensity, higher = more binding, comparable within an allelic series). Moreover, the binding signal is 9.03 upbm affinity estimate (log intensity, higher = more binding, comparable within an allelic series) with SIX6 [7]; 9 upbm affinity estimate (log intensity, higher = more binding, comparable within an allelic series) in the assay with SIX6 [8]; 9.12 upbm affinity estimate (log intensity, higher = more binding, comparable within an allelic series) with SIX6 [9]; 8.81 upbm affinity estimate (log intensity, higher = more binding, comparable within an allelic series) with SIX6 [10]; 8.95 upbm affinity estimate (log intensity, higher = more binding, comparable within an allelic series) in the assay with SIX6 [11]; 8.9 upbm affinity estimate (log intensity, higher = more binding, comparable within an allelic series) with SIX6 [12]. For the same sequence, the binding signal with SIX6 [13] is 8.85 upbm affinity estimate (log intensity, higher = more binding, comparable within an allelic series).
GCGCTGCC: the binding signal in the assay with SIX6 [1] was 8.75 upbm affinity estimate (log intensity, higher = more binding, comparable within an allelic series); with SIX6 [2] it was 8.74 upbm affinity estimate (log intensity, higher = more binding, comparable within an allelic series); with SIX6 [3], 8.81 upbm affinity estimate (log intensity, higher = more binding, comparable within an allelic series); with SIX6 [4] it was 8.85 upbm affinity estimate (log intensity, higher = more binding, comparable within an allelic series); with SIX6 [5], 8.8 upbm affinity estimate (log intensity, higher = more binding, comparable within an allelic series); with SIX6 [6], 8.76 upbm affinity estimate (log intensity, higher = more binding, comparable within an allelic series). Also, the binding signal in the assay with SIX6 [7] was 8.77 upbm affinity estimate (log intensity, higher = more binding, comparable within an allelic series); with SIX6 [8] it was 8.82 upbm affinity estimate (log intensity, higher = more binding, comparable within an allelic series); in the assay with SIX6 [9] it was 8.75 upbm affinity estimate (log intensity, higher = more binding, comparable within an allelic series); with SIX6 [10], 8.8 upbm affinity estimate (log intensity, higher = more binding, comparable within an allelic series); with SIX6 [11], 8.69 upbm affinity estimate (log intensity, higher = more binding, comparable within an allelic series); with SIX6 [12], 8.71 upbm affinity estimate (log intensity, higher = more binding, comparable within an allelic series). Also, the binding signal in the assay with SIX6 [13] was 8.78 upbm affinity estimate (log intensity, higher = more binding, comparable within an allelic series).
In the case of AGCTCCGC, the binding signal with SIX6 [1] is 9.05 upbm affinity estimate (log intensity, higher = more binding, comparable within an allelic series); with SIX6 [2] it was 8.96 upbm affinity estimate (log intensity, higher = more binding, comparable within an allelic series); with SIX6 [3], 8.98 upbm affinity estimate (log intensity, higher = more binding, comparable within an allelic series); with SIX6 [4], 8.97 upbm affinity estimate (log intensity, higher = more binding, comparable within an allelic series); in the assay with SIX6 [5], 8.95 upbm affinity estimate (log intensity, higher = more binding, comparable within an allelic series); in the assay with SIX6 [6], 9.08 upbm affinity estimate (log intensity, higher = more binding, comparable within an allelic series). The binding signal with SIX6 [7] is 9.04 upbm affinity estimate (log intensity, higher = more binding, comparable within an allelic series); with SIX6 [8] it was 9.04 upbm affinity estimate (log intensity, higher = more binding, comparable within an allelic series); with SIX6 [9], 8.99 upbm affinity estimate (log intensity, higher = more binding, comparable within an allelic series); with SIX6 [10], 8.94 upbm affinity estimate (log intensity, higher = more binding, comparable within an allelic series); with SIX6 [11] it was 9.1 upbm affinity estimate (log intensity, higher = more binding, comparable within an allelic series); with SIX6 [12], 8.9 upbm affinity estimate (log intensity, higher = more binding, comparable within an allelic series). Moreover, in the assay with SIX6 [13], the binding signal was 9.01 upbm affinity estimate (log intensity, higher = more binding, comparable within an allelic series).
CGGCCTTC: the binding signal with SIX6 [1] is 8.62 upbm affinity estimate (log intensity, higher = more binding, comparable within an allelic series); with SIX6 [2], 8.87 upbm affinity estimate (log intensity, higher = more binding, comparable within an allelic series); with SIX6 [3] it was 8.82 upbm affinity estimate (log intensity, higher = more binding, comparable within an allelic series); with SIX6 [4], 9 upbm affinity estimate (log intensity, higher = more binding, comparable within an allelic series); in the assay with SIX6 [5], 8.83 upbm affinity estimate (log intensity, higher = more binding, comparable within an allelic series); in the assay with SIX6 [6], 8.77 upbm affinity estimate (log intensity, higher = more binding, comparable within an allelic series). Further, the binding signal is 8.94 upbm affinity estimate (log intensity, higher = more binding, comparable within an allelic series) with SIX6 [7]; 8.84 upbm affinity estimate (log intensity, higher = more binding, comparable within an allelic series) with SIX6 [8]; 8.59 upbm affinity estimate (log intensity, higher = more binding, comparable within an allelic series) in the assay with SIX6 [9]; 8.81 upbm affinity estimate (log intensity, higher = more binding, comparable within an allelic series) with SIX6 [10]; 8.94 upbm affinity estimate (log intensity, higher = more binding, comparable within an allelic series) with SIX6 [11]; 8.77 upbm affinity estimate (log intensity, higher = more binding, comparable within an allelic series) with SIX6 [12]. In the assay with SIX6 [13], the binding signal was 8.7 upbm affinity estimate (log intensity, higher = more binding, comparable within an allelic series).
For GCCCGGAA, the binding signal was 9.01 upbm affinity estimate (log intensity, higher = more binding, comparable within an allelic series) with SIX6 [1]; 8.91 upbm affinity estimate (log intensity, higher = more binding, comparable within an allelic series) with SIX6 [2]; 8.98 upbm affinity estimate (log intensity, higher = more binding, comparable within an allelic series) in the assay with SIX6 [3]; 8.9 upbm affinity estimate (log intensity, higher = more binding, comparable within an allelic series) in the assay with SIX6 [4]; 8.95 upbm affinity estimate (log intensity, higher = more binding, comparable within an allelic series) with SIX6 [5]; 9.01 upbm affinity estimate (log intensity, higher = more binding, comparable within an allelic series) with SIX6 [6]. The binding signal is 9 upbm affinity estimate (log intensity, higher = more binding, comparable within an allelic series) with SIX6 [7]; 9.03 upbm affinity estimate (log intensity, higher = more binding, comparable within an allelic series) in the assay with SIX6 [8]; 9.07 upbm affinity estimate (log intensity, higher = more binding, comparable within an allelic series) with SIX6 [9]; 8.96 upbm affinity estimate (log intensity, higher = more binding, comparable within an allelic series) with SIX6 [10]; 8.95 upbm affinity estimate (log intensity, higher = more binding, comparable within an allelic series) with SIX6 [11]; 8.97 upbm affinity estimate (log intensity, higher = more binding, comparable within an allelic series) with SIX6 [12]. Further, the binding signal with SIX6 [13] is 8.98 upbm affinity estimate (log intensity, higher = more binding, comparable within an allelic series).
